Data on 40 molecules can be found in PubChem BioAssay (NCATS).

Where “and” joins values, the source holds several entries; their conditions need not be identical. Equal values may be shown once. Inconclusive results are not listed. A number with no mark means an inactive call. Calls of active or inactive are those of the source. The call rests on the fitted dose curve; in most records, active means well fitted cell-killing curve with a large enough effect; inconclusive means small, poorly fitted or top-dose-only effect; inactive means flat fitted curve, though single readings scatter.
On the % scale 0 is the no-effect control and ±100 the full control effect.

A short description of this experiment: Cellular viability qHTS for adrenocortical cancer (ACC) cell line SW-13 (AID 1963989). Further: nearly all actives have a fitted effect of over 65% in size.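 On activity (max response): cells grown in serum-free medium with ITS supplement.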 Particulars: SW-13 ACC cells viability, CellTiter-Glo, 48 h; activity (max response): hits give low values. The text has this: PI: Naris Nilubol, MD Surgical Oncology Program, National Cancer Institute (NCI) National Institute of Health (NIH), Bethesda, Maryland Adrenocortical cancer (ACC) is a rare malignancy with poor survival outcomes and few treatment options. Currently, mitotane is the only FDA-approved therapy for ACC. Although adjuvant radiation therapy is rarely utilized, it has the potential to improve survival in select cases. Through a quantitative high-throughput drug screen (qHTS), we identified auranofin (AF), a thioredoxin reductase (TXNRD) inhibitor, as a promising candidate drug. This study aims to evaluate whether AF can enhance the efficacy of radiation therapy in the treatment of ACC. Two human ACC cell lines, SW-13 and NCI-H295R, were screened using the National Center for Advancing Translational Sciences (NCATS) Pharmaceutical Collection (NPC) and the Mechanism Interrogation PlatE (MIPE) library (~4,991 compounds). CellTiter-Glo (Cat # G7570, Promega, Madison, WI) was utilized to measure cell viability. Described herein are the results of the corresponding viability assay.
PROTOCOL TABLE (as described by Inglese J, Shamu CE and Guy RK. 2007) SEQUENCE No. (e.g., 1, 2, 3, etc.); […] (e.g., Cells, Incubation, Reagent, etc.); VALUE; DESCRIPTION. 1; Cells; 5 uL; white, solid-bottom, 1536-well tissue-culture treated plates. 2; Time; overnight culture at 37C with 5% CO2. 3; Compounds and control; 23 nL; Kalypsis pin tool (Wako USA) equipped with a 1536-well pin head to transfer to the assay plates. 4; Time; 48 hours; 37C with 5% CO2. 5; Reagent; 4 uL; CellTiter-Glo luminescent substrate mix. 6; Time; 20 min at room temperature. 7; Detection; Luminescence; ViewLux plate reader NOTES (numbers refer to Sequence numbers above) 1. SW13 cells were harvested from a T175 flask and resuspended in ITS-supplemented DMEM serum-free medium at a concentration of 300 000 cells/mL. Then 5 uL of resuspended cells were dispensed into each well of white, solid-bottom, 1536-well tissue-culture-treated plates using a multidrop combi dispenser. The plates were covered with stainless steel gasket lids. 2-3. The plates were cultured overnight at 37C with 5% CO2. Twenty-three nL of compounds (eight selected concentrations from the NPC / MIPE) or positive control (10 mM stock of bortezomib) in DMSO was transferred to each well of the assay plate using a pin tool (Kalypsys, San Diego, CA, USA). The final concentration of the compounds in the 5 uL assay volume ranged from 0.5 nM to 46 uM. 4-6. After 48 hours of incubation at 37C and 5% CO2, 4 uL of CellTilter-Glo luminescent substrate mix (Promega, Madison, WI, USA) was added to each well. Then the plates were incubated for 20 minutes at room temperature. 7. After incubation, luminescence was measured using a ViewLux plate reader (PerkinElmer, Waltham, MA, USA) with a clear filter was used to measure the number of metabolically competent cells. To determine compound activity in the qHTS assay, the titration-response data for each sample was plotted and modeled by a four-parameter logistic fit yielding IC50 and efficacy (maximal response) values. […] REFERENCES: Inglese J, Shamu CE and Guy RK, Reporting data from high throughput screening of small molecule libraries, Nature Chemical Biology, 2007, 3(8): 438-441. doi.org/10.1038/nchembio0807-438.
A general note: In qHTS, concentration-response curves come from the screen itself.
On to `C#CCN[C@@H]1CCc2ccccc21`, for which the activity (max response) was 3.89% and -12.7%. Take `OCCn1cc(-c2cnc3nnn(Cc4ccc5ncccc5c4)c3n2)cn1`: the activity (max response) was -4.78%. On the same count and under the same terms, in the case of `C/C=C(/C)C(=O)O[C@H]1C(C)=CC23C(=O)C(C=C(CO)[C@@H](O)[C@]12O)[C@H]1[C@@H](C[C@H]3C)C1(C)C` (stereo not given in full) it was -8.96%. On the same count and under the same terms, with `Nc1ccc(C(=O)N2CC3CC(CN(Cc4ccccc4)C3)C2)cc1` the figure was 7.04%; with `NC(N)=Nc1nc(CSCC/C(N)=N/S(N)(=O)=O)cs1`, 9.53%; with `Cc1nc([N+](=O)[O-])cn1-c1ccc([N+](=O)[O-])cc1`, -2.45%. On the same count and under the same terms, in the case of `CN1[C@@H]2CC[C@H]1CC(OC(=O)C(O)c1ccccc1)C2` (stereo not given in full) it was 7.83%. Regarding `COC(=O)[C@@H](N)Cc1ccc(O)c(O)c1`, the activity (max response) was -15%. For `Nc1nccc(-c2ccc3noc(-c4ccc(Cl)cc4)c3c2)n1`, the activity (max response) was -6.01%. Take `CN1c2ccccc2C(=O)N2CCc3c([nH]c4ccccc34)C21` (stereo not given): the Potency was 2.24 µM (active). Consider `O=c1oc2c(O)c(O)cc3c(=O)oc4c(O)c(O)cc1c4c23`, for which the activity (max response) was 9.27% and 2.22%. As to `COc1ccc(-c2oc3ncnc(N)c3c2-c2ccc(NC(=O)Nc3cc(C(F)(F)F)ccc3F)cc2)cc1`, the activity (max response) was 0.756%.

As to `C/C(=N\O)[C@@H](C)NCC(C)(C)CN[C@H](C)/C(C)=N/O`, the activity (max response) is 8.19%. Still for that read-out and setting: with `N#CC[C@H](C1CCCC1)n1cc(-c2ncnc3[nH]ccc23)cn1` the figure was -17.5%; with `O=C(O)CCCc1c[nH]c2ccccc12`, 1.46%. For `O=c1[nH]nc2c3c(cccc13)NC(CN1Cc3ccccc3C1)=N2`, the activity (max response) was -23.2%. As to `CCCCc1oc2ccc(NS(C)(=O)=O)cc2c1C(=O)c1ccc(OCCCN(CCCC)CCCC)cc1`, the Potency was 11.6 µM (active) and 3.98 µM (active). The same measure, in the same setting: in the case of `CCCCC1C(=O)N(c2ccccc2)N(c2ccc(O)cc2)C1=O` (stereo not given) it was 16.4 µM (active). Consider `Cc1c(N(C)CS(=O)(=O)O)c(=O)n(-c2ccccc2)n1C`, for which the activity (max response) is 3.83%. As to `O=C(Nc1ccc2[nH]nc(-c3ccncc3)c2c1)[C@@H]1CCN(CC(=O)N2CCN(c3ccc(-c4ncccn4)cc3)CC2)C1`, the Potency is 4.47 µM (active).

On to `CCN(CC)CCNC(=O)COc1ccc(OC)cc1`, for which the activity (max response) is -8.99%.

As for `Cc1cnc(C(=O)NCCc2ccc(S(=O)(=O)NC(=O)NC3CCCCC3)cc2)cn1`, the activity (max response) was -1.95% and -7.3%. For `COc1nccc(-c2c(-c3ccc(F)cc3)ncn2C2CCC(O)CC2)n1` (stereo not given), the activity (max response) is -14%.

As for `CC1(C)OCCn2c1nc1c(N3CCOCC3)nc(-c3cnc(N)nc3)nc12`, the activity (max response) was -17.2%. Consider `CN1CCC(=C2c3ccccc3C=Cc3ccccc32)CC1`, for which the Potency is 25.1 µM (active).

In the case of `C[C@]12CCC3=C4CCC(=O)C=C4CC[C@H]3[C@@H]1CC[C@@]2(O)CC#N`, the activity (max response) is 0.0754%.

Take `CCn1ccnc1CC1COc2ccccc2O1` (stereo not given): the activity (max response) was 8.12%. As for `C1=CC2C3C=CC(C3)C2C1` (stereo not given), the activity (max response) is 5.69%. Regarding `COc1ccc([C@@H]2CNC(=O)C2)cc1OC1CCCC1`, the activity (max response) is -15.2%. As to `CNC(=O)c1c(C)oc2cc(Oc3ncnc4cc(OC)c(OC)cc34)ccc12`, the activity (max response) is 9.66%. Take `COc1cc(OC2CCN(C)CC2)ccc1Nc1ncc2c(n1)n(C1CCCC1)c(=O)n2C`: the Potency was 25.1 µM (active). As to `O=C(NCCCCN1CCOCC1)c1cc2ccccc2o1`, the activity (max response) is 10.7%. On the same count and under the same terms, with `COc1nccc(-c2c(-c3ccc(F)cc3)ncn2C2CCNCC2)n1` the figure was -17.6%; with `O=C1CN(/N=C/c2ccc([N+](=O)[O-])o2)C(=O)N1`, -20.9%. Consider `CC(C)(C(=O)NCC(F)(F)C(F)(F)F)C(=O)N[C@@H]1C(=O)Nc2ccccc2-c2ccccc21`, for which the activity (max response) was -5.79%. Turning to `Cc1ccc2c(n1)Oc1ccc(C(C)C(=O)OCC(=O)N(C)C)cc1C2` (stereo not given), the activity (max response) was -7.34% and -9.36%. As to `Cc1c(C(=O)NN2CCCCC2)nn(-c2ccc(Cl)cc2Cl)c1-c1ccc(Cl)cc1`, the Potency is 28.2 µM (active). `CC(=O)N1C[C@H](O)C[C@H]1C(=O)O`: the activity (max response) is 0.891%. As to `Cc1cc(NS(=O)(=O)c2ccc(N)cc2)nc(C)n1`, the activity (max response) is 9.61%. As to `C[n+]1ccccc1/C=N/O`, the activity (max response) was 3.67%.
